# From PubChem BioAssay (NCI)
# About 83,000 compounds went through this panel and 20% of them were active in at least one assay; those are over-represented in the sample as a whole.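 The endpoint reported here, percent growth, reads 100 for growth as untreated, 0 for no net growth and -100 for all cells dead.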 Active and inactive are the calls of the source. Rule for the calls: active = growth percent below 10; inactive = the rest.
# System: HL-60(TB) leukemia
# Assay: NCI-60 one-dose screen, 48 h (100 = growth as untreated, 0 = no growth, -100 = all killed)
# Conditions: 10 µM unless noted
row,SMILES,growth
1,COc1ccc(C(=S)N2CCN(c3cccc(C)c3)CC2)cc1OC,57.3% (inactive)
2,O=C1C(Br)=C(c2ccccc2)C(=O)C(Br)=C1c1ccccc1,78.6% (inactive)
3,CCOc1cc2c(cc1OCC)C(c1cc(C)c(O)c(C)c1)NCC2 (centres undefined),81.7% (inactive)
4,CCN(CC)CCCNCc1cc(-c2ccccc2)nc2cc(Cl)ccc12,14% (inactive)
5,N#Cc1cccc(-c2nc3ccccn3c2NCCN2CCOCC2)c1,101% (inactive)
6,Cc1cc2c(cc1[N+](=O)[O-])NC(CNC(C)C)CC2 (centres undefined),90.9% (inactive)
7,COc1ccc(NS(=O)(=O)c2ccc(C)cc2)c([N+](=O)[O-])c1,90.7% (inactive)
8,O=C1NC(=O)/C(=C/c2ccc3nccc(-c4ccncc4)c3c2)S1,-32.1% (active)
9,COc1cc(/C=C/C(=O)c2c(C)nc3ccccc3c2/C=C/c2ccc(C)cc2)cc(OC)c1OC,12.5% (inactive)
10,CCCCCCCCCCCCCCCC(=O)NS(=O)(=O)OC[C@H]1O[C@@H](n2cnc3c(N)ncnc32)[C@H](O)[C@@H]1O,-11.6% (active)
11,O=C1/C=C/[C@@H](O)[C@@H]2C[C@@H](O)C[C@H]2/C=C/CCC[C@H](CCc2ccc(NC(=S)Nc3ccc4c(c3)C(=O)OC43c4ccc(O)cc4Oc4cc(O)ccc43)cc2)O1,4.65% (active)
12,O=C(NC1CCCCC1)C(c1cccs1)N(CCc1ccccc1)C(=O)c1ccco1 (centres undefined),100% (inactive)
13,COc1ccc(C2OC(N)=C(O)C2=O)cc1OC (centres undefined),92.6% (inactive)
14,COc1cc(Nc2ncc(F)c(Nc3ccc4c(n3)NC(=O)C(C)(C)O4)n2)cc(OC)c1OC,103% (inactive)
